Hits are enriched below; roughly 2.4% of the tested compounds scored in any of these assays.
TRAIL sens C8 – viability loss with TRAIL in NB7+C8 cells, primary screen, TRAIL sensitizer project, cell-based, ATPlite luminescence | inhibition (viability loss, TRAIL sensitization), % at 10 µM | 360,000 tested, 1% active | AID 624354, 2012;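 active means compounds causing at least 50% loss of cell viability in the single-dose screen, relative to plate controls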
STAT3 inh – IL-6 driven STAT3 reporter inhibitors, primary screen, U3A cells, luciferase, luminescence, MLSCN library; IL-6 STAT3-luciferase reporter; host cell line lacks STAT1; inhibition, % at 5.5 µM; 190,000 tested, 0.89% active;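 active means inhibition above the mean inhibition across all screened compounds plus 3 SD, cut at about 44% in these data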;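 further: 0% = DMSO only wells and 100% = 100 µM nifuroxazide control wells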
STAT1 inh-1 – STAT1 signaling inhibitors, primary screen, cell-based, HTS, luciferase reporter; 200,000 tested, 0.35% active; NIH 3T3 STAT1-luciferase reporter, IFN-gamma, luminescence; inhibition, % at 5.5 µM;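 active means inhibition above a set limit, the mean inhibition across all tested compounds plus 3 SD, cut at about 34% in these data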;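 further: 0% = IFN-gamma with DMSO and 100% = IFN-gamma with 300 µM nifuroxazide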
HSP90 refold inh – HSP90 inhibitors, primary screen, cell lysate, luminescence. Rabbit reticulocyte lysate, luciferase refolding luminescence, 3 h. inhibition, % at 5.6 µM. 290,000 tested, 0.91% active. AID 1789, 2009;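 active means inhibition above the screen-wide mean plus 3 SD, computed separately per campaign, cut at about 16% in these data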;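 further: 0% = DMSO wells and 100% = 60 µM geldanamycin wells; inhibitors lower the luminescence because luciferase stays unfolded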
PPC-1+TRAIL kill – compounds killing PPC-1 cancer cells with TRAIL present, primary screen, TRAIL potentiator project, ATPLite luminescence, uHTS; PPC-1 cells + TRAIL, ATPLite viability luminescence; cell killing (% activity), % at 4 µM or 5 µM; 220,000 tested, 0.41% active; AID 1443, 2008;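 active means cell killing above 50% in the first pass at 4 µM, then a duplicate retest at 5 µM averaging 50% or more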;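 further: plate controls were cells with TRAIL plus DMSO for no effect and medium-only wells lacking cells for full effect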
HSF1 inh – HSF1 inhibitors in luciferase reporter cells, primary screen, cell-based, NIH3T3, luminescence; NIH3T3-HGL HSE-luciferase, MG132-induced, luminescence 8 h; stronger effect = lower value; activity change, negative = inhibition, % at 7.5 µM (by protocol); 300,000 tested, 0.77% active; AID 2098, 2009;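 active means more than half of replicate wells show activity change below -50%, luminescence cut by over half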;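 further: luciferase reports HSF-1 transcriptional activity via heat shock element; 0% = median of DMSO wells and -100% = zero luminescence signal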
STAT1 inh-2 – STAT1 signaling inhibitors, confirmation, cell-based, HTS, luciferase reporter | inhibition, % at 5.5 µM | NIH 3T3 STAT1-luciferase reporter, IFN-gamma, luminescence | shares compounds with STAT1 inh-1 | 200 tested, 55% active;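 active means triplicate mean inhibition exceeding the hit cutoff computed for the primary STAT1 screen, cut at about 35% in these data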;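 further: 0% = DMSO with IFN-gamma and 100% = 300 µM nifuroxazide with IFN-gamma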
NFkB inh – NF-kB reporter inhibitors, TNF-alpha stimulated, counter-screen for STAT1 inhibitor project, cell-based, HEK293T, luciferase luminescence | 200 tested, 30% active | TNF-alpha induced | shares compounds with STAT1 inh-1 | inhibition, % at 5.7 µM;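 active means inhibition above the mean of solvent-only control wells plus 3 SD of those wells, cut at about 15% in these data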;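 further: 0% = DMSO with TNF-alpha and 100% = MG-132 control with TNF-alpha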
STAT3 inh STAT1c – STAT3 reporter inhibition by STAT1 hits, counter-screen for STAT1 inhibitor project, U3A cells, luciferase, luminescence, triplicate | shares compounds with STAT1 inh-1 | IL-6 STAT3 luciferase reporter; cells lacking STAT1 | inhibition, % at 5.7 µM | 200 tested, 20% active | AID 1310, 2008;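 active means inhibition above the mean of solvent-only control wells plus 3 SD, set per campaign, cut at about 25% in these data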;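 further: 0% = IL-6 plus DMSO and 100% = IL-6 plus nifuroxazide control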
PPC1 cytotox – cytotoxicity in PPC-1 cells, confirmation, cytotoxicity control for TRAIL apoptosis potentiator project, cell-based, ATP content luminescence. shares compounds with PPC-1+TRAIL kill. PPC-1 viability, ATPlite luminescence, overnight. cytotoxicity, % at 5 µM. 1,200 tested, 50% active. AID 1447, 2008;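 active means reconfirmed compounds whose average cytotoxicity reaches 50% or more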;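 further: 0% = DMSO-treated cells and 100% = wells holding medium but no cells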
HSP90 inh confirm – HSP90 inhibitors, confirmation, cell lysate, luminescence | shares compounds with HSP90 refold inh | inhibition, % at 5.9 µM | rabbit reticulocyte lysate, luciferase refolding luminescence, 3 h | 2,300 tested, 64% active; in the data active means inhibition above about 18%;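 further: 0% = vehicle wells and 100% = reference inhibitor wells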
luciferase ctr – firefly luciferase inhibitors, HSP90 counter-screen, confirmation, artefact control for HSP90 inhibitor project, biochemical, luminescence, triplicate; shares compounds with HSP90 refold inh; purified native firefly luciferase; inhibition, % at 5.9 µM; 2,300 tested, 48% active;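 active means inhibition above the mean inhibition of all tested sample wells plus 3 SD, cut at about 10% in these data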;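 further: 0% = DMSO with luciferase and 100% = wells lacking luciferase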
Target sequence (P08659 whole entry, looked up): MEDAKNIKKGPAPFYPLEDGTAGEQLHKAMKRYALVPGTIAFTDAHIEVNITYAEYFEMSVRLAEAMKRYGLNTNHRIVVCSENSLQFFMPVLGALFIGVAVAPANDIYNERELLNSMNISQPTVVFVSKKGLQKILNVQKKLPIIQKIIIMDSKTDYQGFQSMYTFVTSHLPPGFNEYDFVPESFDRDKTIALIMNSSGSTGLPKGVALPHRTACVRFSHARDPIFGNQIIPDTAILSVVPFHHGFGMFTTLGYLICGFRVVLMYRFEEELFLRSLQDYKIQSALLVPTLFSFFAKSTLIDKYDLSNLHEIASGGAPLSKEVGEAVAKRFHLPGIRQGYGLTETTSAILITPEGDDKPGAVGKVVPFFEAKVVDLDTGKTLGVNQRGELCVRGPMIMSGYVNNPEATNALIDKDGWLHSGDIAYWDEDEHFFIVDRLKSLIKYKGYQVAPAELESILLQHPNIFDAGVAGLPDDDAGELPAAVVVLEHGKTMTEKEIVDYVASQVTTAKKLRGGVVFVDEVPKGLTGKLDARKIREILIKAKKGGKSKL
Numbers without * were called inactive; x = not tested or not shown.

SMILES	TRAIL sens C8	STAT3 inh	STAT1 inh-1	HSP90 refold inh	PPC-1+TRAIL kill	HSF1 inh	STAT1 inh-2	NFkB inh	STAT3 inh STAT1c	others
Cc1ccc(-n2nnc(-c3nccs3)n2)cc1	87.3*	x	82.7*	75.8*	82.5*	-17.8	48.6*	76.3*	84.8*	PPC1 cytotox=81.7*;HSP90 inh confirm=84.8*;luciferase ctr=80.8*
COc1ccc(/C=C(\CC(=O)O)c2nc3ccccc3o2)cc1	-7.6	-23.8	-54.6	1.8	4.6	-25.2	x	x	x
O=C(O)C1CCCCC1C(=O)NCCc1ccccc1 (stereo not given)	-5.1	14.9	1.5	1.5	7.7	-16.2	x	x	x	PPC1 cytotox=5.5
COc1ccc(SCC(O)Cn2c3ccccc3c3ccccc32)c(OC)c1 (stereo not given)	-3.5	x	x	x	x	x	x	x	x
CCc1ccc(-c2nc(CSCC(=O)NCc3ccco3)c(C)o2)cc1	3.1	28.1	83.1*	19.1*	16.7	-71.8*	74.8*	37.4*	23.4	HSP90 inh confirm=30.8*;luciferase ctr=-19.8
COc1cc(NC(=O)[C@H]2O[C@@H](n3cnc4c(N)ncnc43)[C@H](O)[C@@H]2O)cc(OC)c1OC	-6.6	x	x	x	x	x	x	x	x
Cc1oc2c(c1C(=O)NCc1cccnc1)C(=O)c1ccccc1C2=O	x	x	89.5*	16.4*	95.2*	-95.0*	97.7*	73.9*	65.3*	PPC1 cytotox=94.4*
CC1CCc2c(sc(/N=C/c3ccco3)c2C(N)=O)C1 (stereo not given)	62.7*	x	x	4.5	48.8	19.9	x	x	x	PPC1 cytotox=49.3
CCOCCCNC(=O)C1CCN(S(=O)(=O)c2ccc(C)cc2)CC1	-16.3	2.0	-3.5	-1.9	-9.4	-4.2	x	x	x	PPC1 cytotox=-12.5
Cc1cc(C)cc(NC(=O)C(=O)NCCCN2CCOCC2)c1	-2.8	13.8	-7.8	0.3	11.3	-1.6	x	x	x
COc1ccc(OCCNC(=O)C2(C)CCN2Cc2ccc3ccccc3c2)cc1 (stereo not given)	17.3	x	x	x	x	x	x	x	x
Fc1ccc(-n2nnc(-c3cnc4ccccc4c3)n2)cc1	61.2*	x	83.0*	18.6*	42.8	-8.6	20.9	75.9*	77.7*	HSP90 inh confirm=80.7*;luciferase ctr=77.3*
CN1CCN(c2ccc(CNC(=O)C3Cc4c(-c5ccccc5)ccnc4O3)cc2)CC1 (stereo not given)	-8.9	x	x	x	x	x	x	x	x
Cc1onc(-c2ccccc2Cl)c1C(=O)Nc1ccc(S(=O)(=O)N2CCCC2)cc1	4.4	-0.9	2.4	0.1	-14.6	-3.5	x	x	x
O=C(O)c1cc(Cl)ccc1NC(=O)C1CCCO1 (stereo not given)	5.7	4.8	8.0	-2.5	13.9	5.1	x	x	x	PPC1 cytotox=-10.0
Cc1cc(=O)[nH]c(N=N/C(=N/Nc2ccc(O)cc2)c2ccccc2)n1	-0.1	6.8	-14.5	1.0	11.8	21.2	x	x	x	PPC1 cytotox=1.6
Cc1ccccc1NC(=O)C(=Cc1ccc(C(=O)O)cc1)C(=O)Nc1ccccc1C	9.0	-13.1	41.0*	5.0	-3.7	84.6	46.1*	-1.3	-14.6
CCOC(=O)c1ccc(S(=O)(=O)N2CCN(C3CC(=O)N(c4ccc(OC)cc4)C3=O)CC2)cc1 (stereo not given)	-6.0	x	x	x	x	x	x	x	x
COc1ccc(-c2cc(=O)c3cc(O)ccc3o2)cc1	32.5	x	-50.9	1.9	18.8	27.2	x	x	x	PPC1 cytotox=28.9
CCOC(=O)c1c(C)nc2sc3c(=O)n(-c4ccc(OC)cc4)nnc3c2c1-c1ccc(OC)cc1	-10.3	7.8	49.6*	0.0	21.0	-14.6	47.9*	9.2	8.7
COc1ccc(/C=C2/C(=O)N(c3ccccc3)N=C2C)cc1	-17.2	x	x	x	x	-4.6	x	x	x
Cn1cc([N+](=O)[O-])c(C(=O)Nc2cc(Oc3ccccc3)cc([N+](=O)[O-])c2)n1	-4.0	18.4	34.8*	6.8	25.5	11.7	40.4*	24.0*	-0.7
CCc1nnc(NC(=O)CSc2nc(C)cc(C)c2C#N)s1	72.7*	33.5	-21.8	0.0	74.0*	19.7	x	x	x	PPC1 cytotox=73.6*
CCCCCCC(=O)N(O)C1CC(=O)N(Cc2ccccc2)C1=O (stereo not given)	-6.9	21.8	34.6*	5.1	28.3	x	29.8	10.9	22.4
CC1=NN(c2nc3ccccc3[nH]2)C(=O)/C1=C/N(C)C	88.0*	29.0	41.2*	7.7	79.2*	x	-92.0	-3.0	-14.8	PPC1 cytotox=79.0*
SMILES	TRAIL sens C8	STAT3 inh	STAT1 inh-1	HSP90 refold inh	PPC-1+TRAIL kill	HSF1 inh	STAT1 inh-2	NFkB inh	STAT3 inh STAT1c	others
COCCn1c(C)cc(C(=O)COc2ccc(C)nc2[N+](=O)[O-])c1C	-0.3	31.7	35.9*	4.0	10.2	-32.7	-15.2	11.4	2.4
COc1ccc(C(CNC(=O)c2ccc(S(=O)(=O)Nc3ccccc3OC)cc2)N2CCCC2)cc1 (stereo not given)	-13.2	x	x	x	x	x	x	x	x
O=C(Cc1cc(C(F)(F)F)cc(C(F)(F)F)c1)Nc1c(-c2ccccc2)[nH][nH]c1=O	-11.5	x	x	x	x	x	x	x	x
C[C@@H]1CN([C@@H](C)CO)C(=O)CCCn2cc(nn2)CO[C@H]1CN(C)S(=O)(=O)c1ccc2c(c1)OCCCO2	8.1	x	x	x	x	x	x	x	x
O=C(C[C@@H]1CC[C@@H]2[C@H](COC[C@H](O)CN2C(=O)Nc2ccc(F)cc2)O1)NCCc1ccncc1	-3.9	x	x	x	x	x	x	x	x
Cc1ccccc1OCC(=O)N/N=C/c1cc2ccccc2nc1Cl	4.0	15.5	9.7	0.7	27.6	-0.4	x	x	x
Cc1cc(C(=O)CSc2nncs2)c(C)n1Cc1ccco1	28.7	42.7	35.3*	22.1*	8.6	31.1	-14.7	20.5*	25.6*	HSP90 inh confirm=54.9*;luciferase ctr=40.8*
C/C(=N\Nc1ccc(Cl)c(C(=O)O)c1)c1ccc2c(c1)OCO2	-2.4	-7.5	-33.9	9.3	14.7	-5.4	x	x	x
Oc1ccccc1C=Nc1cccc2ccccc12	11.3	x	x	11.3	x	-13.1	x	x	x
Cc1ccc(C(=O)Nc2cccc(N(C)S(C)(=O)=O)c2)cc1S(=O)(=O)Nc1ccccc1	4.3	22.4	39.7*	2.2	19.9	x	34.4*	7.2	9.2
CCN(CC)c1ccc(C(=O)Nc2cccc(F)c2)cc1	41.5	34.9	-29.6	0.9	15.6	27.0	x	x	x	PPC1 cytotox=15.7

Bioassay records deposited in PubChem BioAssay by several laboratories.
